The text below walks through data of PubChem BioAssay AID504834 (National Center for Advancing Translational Sciences (NCATS), 2011).

SMILES strings stand for the structures. Hit rate of the full screen: of about 320,000 compounds, about 22,000 (6.9%) were called active. Inconclusive results (about 27%) are left out. What follows is part of a selection rich in actives, with near analogues and random picks from the rest. Unmarked numbers belong to inactive results. The call rests on the fitted dose curve; in most records, active means well fitted inhibition curve with a large enough effect; inconclusive means small, poorly fitted or top-dose-only effect, or another doubt; inactive means no such curve, though single readings can be large or run the other way.
On the % scale 0 is the no-effect control and ±100 the full control effect; potency means the concentration at half of the fitted maximal effect.

A short description of this experiment: Primary qHTS for delayed death inhibitors of the malarial parasite plastid, 96 hour incubation. As to conditions: P. falciparum luciferase reporter growth; series mostly up to 28.7 µM; activity change, negative = inhibition: at the top concentration. In short, it runs like this: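 Two-generation exposure (96 h) targets delayed-death phenotype. Reporter parasites carrying integrated firefly luciferase, in red cells at 2% hematocrit and 0.05% parasitemia final, kept at 37 C, 5% CO2; luminescence loss indicates inhibition.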
(In general: Quantitative high-throughput screening tests each substance at several concentrations.)
As for `CC1CN(C(=S)Nc2ccc(S(N)(=O)=O)cc2)CC(C)O1` (stereo unspecified), the “activity change, negative = inhibition” value was 3.43%.

As to `Cc1ccc(OCC(=O)OC(C)CN(C)Cc2ccccc2)cc1` (stereo unspecified), the “activity change, negative = inhibition” value was 8.03%.

Take `O=C(NCc1ccncc1)C1CCN(C(=O)c2cccc(Cl)c2)CC1`: the “activity change, negative = inhibition” value was 45.8%.

As to `CC1CCN(C(=O)/C(=C\c2ccccc2F)NC(=O)c2ccccc2)CC1`, the “activity change, negative = inhibition” value is 27.9%.

Regarding `CCN(CC)S(=O)(=O)c1ccc(N2CCOCC2)c(C(=O)O)c1`, the “activity change, negative = inhibition” value was 9.21%.

Take `O=C(NCCCn1ccnc1)c1cc(-c2ccccc2)on1`: the “activity change, negative = inhibition” value was 4.54%.

As to `COc1ccc(-c2cc(-c3ccc(N)cc3)nc(N)c2C#N)cc1OC`, the “activity change, negative = inhibition” value was 5.39%.

Turning to `COc1cccc(CNS(=O)(=O)c2ccc3c(c2)CC(C)N3C(C)=O)c1` (stereo unspecified), the Potency is 10.4 µM (active).

Consider `CCC(=O)Nc1cccc(C2=NOC3(C2)C[C@@H](C(N)=O)N(C(=O)c2cc([N+](=O)[O-])cc([N+](=O)[O-])c2C)C3)c1` (stereo partly specified), for which the Potency is 0.0657 µM (active).

Take `COc1ccc(C2CC(c3ccccc3)=NN2C(=O)COC(=O)COc2ccccc2)cc1` (stereo unspecified): the “activity change, negative = inhibition” value is 23.8%.

Turning to `COc1ccc2c(c1)C(c1cccs1)=NNC(c1cccnc1)=N2`, the “activity change, negative = inhibition” value was 15.7%.

Turning to `CCCOc1ccc(Cc2c(O)nc(N)[nH]c2=O)cc1C`, the “activity change, negative = inhibition” value was -17.1%.

Turning to `O=C(c1ccc(S(=O)(=O)N2CCCC2)cc1)N1CCN(c2ccccc2F)CC1`, the Potency was 4.65 µM (active).

For `O=C(CCS(=O)(=O)c1ccccc1)NC1CCCC1`, the “activity change, negative = inhibition” value was 8.16%.

Regarding `CC(C)(C)C(=O)Nc1c(Br)c(C2CC2)nn1-c1ccccc1`, the “activity change, negative = inhibition” value is -2.14%.

With `CN(CC(=O)Nc1cccc(F)c1)C(=O)C1CSC2(C)CCC(=O)N12` (stereo unspecified), the “activity change, negative = inhibition” value is 20.8%.

Turning to `Cc1cc(F)ccc1N1CCC(N2CCN(C)C(CCO)C2)CC1` (stereo unspecified), the “activity change, negative = inhibition” value was 0%.

`O=S(=O)(Cc1noc(-c2ccc(OC(F)(F)F)cc2)n1)c1ccc(F)cc1`: the “activity change, negative = inhibition” value is -0.67%.

For the compound `C=CCn1c(SCCOc2ccc(OC)cc2)nnc1C(NC(=O)c1ccc(OC)cc1)C(C)C` (stereo unspecified), the Potency was 10.4 µM (active).

`O=C(NCCCN1CCOCC1)c1ccc([N+](=O)[O-])cc1[N+](=O)[O-]`: the “activity change, negative = inhibition” value is 18.7%.

For `O=C(Nc1nnc(C2CC2)s1)c1ccccn1`, the Potency is 10.4 µM (active).

With `O=C(NCc1cccc(C(F)(F)F)c1)c1cccc(S(=O)(=O)N2CCN(Cc3ccccc3)CC2)c1`, the “activity change, negative = inhibition” value was -17.2%.

`O=C(NCc1ccccc1Cl)C1CCN(S(=O)(=O)c2cccc3nonc23)CC1`: the “activity change, negative = inhibition” value was -7.24%.

Regarding `NC(=O)COC(=O)c1ccc2c(c1)C(=O)N(Cc1ccco1)C2=O`, the “activity change, negative = inhibition” value is 18.5%.

Turning to `COCCCNC(=O)CNC(=O)c1nn(-c2ccc(OC)cc2)c(=O)c2ccccc12`, the “activity change, negative = inhibition” value is 5.51%.

Take `CCOC(=O)c1cn(CC)c2cc(F)c(F)cc2c1=O`: the “activity change, negative = inhibition” value was 0.303%.
